hDAT+cocaine: human DAT dopamine uptake with cocaine, either direction. actives 1.3% (n = 110,000). Q01959. B-score at 10 µM. LLC-PK1 hDAT cells, [14C]-dopamine uptake with cocaine IC80; actives deviate in either direction;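 active means Z score or B-score, a plate-position-corrected score, falls beyond the plate's 99.7% confidence bounds, in either direction; inactive means both scores lie inside the 99.7% bounds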;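 further: scored against the spread of the other compound wells on the same plate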
PostGolgi yeast: growth inhibition of a yeast mutant, post-Golgi transport screen | post-Golgi transport phenotypic cell assay | inhibition, % at 10 µM | actives 0.9% (n = 98,000) | AID 739;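 further: yeast cells grown in 1536-well plates; yeast grown about 18 h at 30C before absorbance read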
D1 allo mod: D1 dopamine receptor (human) allosteric modulation | P21728 | HEK293 D1, CRE-luciferase, dopamine EC30 potentiation; actives deviate in either direction | B-score at 10 µM | actives 5.9% (n = 58,000);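 active means luminescence count or its row- and column-corrected plate score outside the 99.7% band of the plate's sample wells, on either side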
Cav3 T inh: human Cav3.2 channel inhibition, primary screen | actives 4% (n = 100,000) | AID 449739 | Cav3.2-expressing cells, Fluo-4 calcium fluorescence FDSS; active compounds read low | B-score at 10 µM | O95180;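 active means single-dose well whose peak fluorescence ratio is a statistical outlier from its plate by either plate-standardised score or position-corrected B-score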
PLAP activator: human PLAP activation | P05187 | purified PLAP enzyme, luminescent substrate read-out; active compounds read high | activation fold at 20 µM | actives 1.2% (n = 96,000) | AID 696; in the data active means activation fold above about 2
PostGolgi ctrl: yeast control strain growth, post-Golgi counter-screen. actives 5% (n = 98,000). inhibition, % at 10 µM. efflux-deficient yeast background strain, growth absorbance A615, 16 h
D1 mod confirm: D1 receptor (human) allosteric modulation, confirmed; shares compounds with D1 allo mod; HEK293 D1 CRE-luciferase, dopamine EC30 potentiation; active compounds read high; luminescence at 10 µM; actives 88% (n = 2,200); AID 642;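 active means luminescence in either of two replicates above the same-plate mean plus 3 SD of the low-dose dopamine control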
D1 ag no DA: activates D1 CRE-luciferase signal without dopamine present. shares compounds with D1 allo mod. HEK293 D1 CRE-luciferase, luminescence, no dopamine; active compounds read high. luminescence at 10 µM. actives 0.8% (n = 1,900). AID 646; in the data active means luminescence above about 3900
Isoprot counter: alters isoproterenol CRE-luciferase response in HEK293 cells; HEK293 D1 CRE-luciferase, isoproterenol EC30 counter-screen; shares compounds with D1 allo mod; actives 63% (n = 2,200); calls only at 10 µM;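 active means luminescence in either replicate above plate mean of wells with a partly effective reference agonist dose plus 3 SD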;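 further: isoproterenol raises cAMP through native beta-adrenoceptor Gs so signal bypasses D1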
* = called active by the depositor; i = inactive; . = not tested or not shown; + = active, no number. A selection: hits, their analogues and other compounds. The true share with any hit is near 12%. Unless noted, no stated cut-off is given here; in the data, active means inhibition above about 30%; inactive means the rest.

SMILES	hDAT+cocaine	PostGolgi yeast	D1 allo mod	Cav3 T inh	PLAP activator	PostGolgi ctrl	D1 mod confirm	D1 ag no DA	Isoprot counter
O=C(c1cccc(F)c1)N1CCN(Cc2ccco2)CC1	-0.12	-9	3.9*	-0.09	1.4	5	8236	1664	i
COc1ccc(C2C(C#N)=C(N)Oc3n[nH]c(-c4ccccn4)c32)c(OC)c1OC (stereo not drawn)	.	0	11*	.	1.6	-1	17692*	1644	+
COc1cc2c(cc1OC)C(C)N(C(=O)c1cc3ccccc3o1)CC2 (stereo not drawn)	0.045	-6	15*	-0.49	1.1	22	16968*	1740	+
COC(=O)/C(C(C)=O)=C(\C=C\N(C)C)N(C)C	-1.4	-7	.	0.67	0.8	2	.	.	.
COc1ccc(-c2c([C@H]3[C@H]4C=CC[C@@H](C)[C@@H]4C(=O)N3Cc3ccccc3)ccc3ccccc23)cc1OC	0.039	.	.	-1.4	.	.	.	.	.
CCOc1ccccc1NC(=O)Cn1nnc(-c2ccc(OCC)c(OCC)c2)n1	-0.025	12	29*	.	0.8	3	19636*	1656	+
CCCn1c2ccccc2c2nnc(SCC(=O)Nc3ncccn3)nc21	0.9	2	20*	0.96	1.1	4	22748*	1692	+
Cc1ccc(CC(=O)N2CCC(c3nc4c(nnn4Cc4ccccc4)c(=O)[nH]3)CC2)cc1	0.76	3	4.9*	.	.	9	7652	1488	i
COC(=O)c1ccc(CSc2nnc(Nc3ccc(OC)cc3)s2)o1	-0.57	4	.	-0.11	1	-5	.	.	.
COc1ccc(N(C(=O)c2ccco2)S(=O)(=O)c2cccs2)cc1	0.0093	21	7.5*	-1.2	1	11	14396*	1668	+
Clc1ccccc1Cn1nnc2c(NCC3CC3)ncnc21	-0.28	21	2.8*	-0.85	0.8	8	6104*	1744	+
CCOc1ccc(-n2c(SC(C)C)nc3c(c2=O)SCC3)cc1	-0.052	-6	14*	-2	0.8	3	19936*	1704	+
COc1ccc(-c2cc(C(=O)N3CCN(Cc4ccccc4)CC3)no2)cc1OC	1.3	-2	0.55	1	1.7	17	.	.	.
Nc1nc(CSc2n[nH]c(-c3ccccc3)n2)nc(Nc2ccccc2)n1	1.5	2	2.7	-0.68	1.1	6	.	.	.
CCOC(=O)c1[nH]c(C)c(C(=O)NC2CCN(C(=O)OCC)CC2)c1C	2.3	16	2.1*	1.5	1.2	3	5396	1508	i
CCOC(=O)c1c(NC(=O)CN(CC)CC)sc2c1CCN(C(=O)OCC)C2	0.56	-3	6.1*	-1.1	1.7	21	8852*	1716	+
COC(=O)COc1nsnc1N1CCOCC1	0.62	23	2.3*	0.067	0.9	-1	6088*	.	i
O=C(CN(Cc1ccc(F)cc1)C(=O)C1CSC(=O)C1)NC1CCCCC1 (stereo not drawn)	0.024	-3	.	0.46	1	0	.	.	.
Fc1cc(Br)ccc1Nc1nc2ccccc2n2nnnc12	-0.46	10	3.1*	-0.57	.	23	10956*	1572	i
COc1nccc(Nc2ccccc2)c1C#N	-0.88	10	6.6*	.	1	6	14732*	.	+
COc1ccc(CSc2n[nH]c(C)n2)cc1Br	-0.79	17	6.5*	1.2	1.3	9	10580*	.	+
Cn1c(=O)c(C(=O)CSc2nncs2)c(N)n(Cc2ccccc2)c1=O	0.41	6	1.6	1.6	1.2	17	.	.	.
COc1ccc(-c2noc(CN(C(=O)c3ccc(OC(C)=O)cc3)C(C)C)n2)cc1OC	0.72	11	3.9*	.	1.5	1	7848*	1480	+
Nc1c(C(=O)c2ccc(F)cc2)oc2ccccc12	-0.041	-11	11*	-0.06	.	1	24288*	1764	+
CN1CCN(S(=O)(=O)c2ccc(Br)s2)CC1	-1.4	3	-0.36	-0.039	1	2	.	.	.
SMILES	hDAT+cocaine	PostGolgi yeast	D1 allo mod	Cav3 T inh	PLAP activator	PostGolgi ctrl	D1 mod confirm	D1 ag no DA	Isoprot counter
COc1ccc(S(=O)(=O)NCCSc2ccc(C)cc2)cc1OC	0.2	-6	2.4	-2.2	1.2	0	.	.	.
CC1(C)Cc2c(sc3c2c(=N)n(Cc2ccco2)c(=O)n3Cc2ccc(Cl)cc2)CO1	0.72	6	25*	-1.7	1.7	97*	24660*	1604	+
CC1N(O)C(C)(C)C(c2ccccc2)=[N+]1[O-] (stereo not drawn)	0.31	.	.	0.91	.	.	.	.	.
CCOC(=O)C1CCN(C(=O)Nc2ccc3nc(-c4ccco4)c(-c4ccco4)nc3c2)CC1	-0.93	10	-1.5	-2.8	1.1	-3	.	.	.
O=c1c(-c2ccc(O)cc2)coc2cc(O)cc(O)c12	2.6	.	.	0.84	.	.	.	.	.
CNc1nn(-c2cccc(Cl)c2)nc1N	0.67	11	4.2*	0.2	0.8	7	8344*	1588	i
Nc1nc(SCC(=O)NCCC(c2ccccc2)c2ccccc2)n[nH]1	0.088	2	.	0.026	.	4	.	.	.
COc1nc(N2CCCC2)nc(-n2cc(-c3ccccc3)nn2)n1	.	.	-0.035	.	.	.	.	.	.
O=C(Nc1ncnc2sc3c(c12)CCCCC3)c1ccco1	-0.16	-8	5.3*	-0.35	1	5	9540*	1788	i
COc1cccc(N(C(=O)c2cccs2)c2nc3ccccc3s2)c1	-1.1	14	7.6*	-0.39	1.1	23	7024*	.	+
CC(C)(C)C1=Nn2c(nnc2-c2ccccc2F)SC1	0.0048	12	21*	0.24	1	6	20880*	.	+
Cc1nn(C)c(Oc2ccc(Cl)cc2)c1C(=O)Nc1ccc(F)cc1F	-0.76	-1	.	-1.7	1.1	3	.	.	.
CCC(C)N1CCCCC1C(=O)Nc1c(C)cc(C)cc1C (stereo not drawn)	-0.43	.	.	0.74	.	.	.	.	.
COC(=O)c1sc(=S)sc1C(=O)OC	0.21	0	3.3*	1	1.1	13	8136*	1608	i
Cc1nn2c(N3CCCC3)cc(C(C)C)nc2c1-c1ccccc1	-0.24	22	5.3*	-0.088	1	-2	5624*	1528	i
COc1ccc(-c2coc3cc(O)cc(O)c3c2=O)cc1	1.3	.	6.2*	1.1	.	.	9820*	1216	i
O=C(CCc1nc(-c2ccccc2F)no1)NC1CCN(Cc2ccccc2)CC1	-0.45	2	-1.3	1.4	1.7	-4	.	.	.

Screening data: PubChem, several laboratories
